TDP1 cell noCPT: qHTS for Inhibitors of human tyrosyl-DNA phosphodiesterase 1 (TDP1): qHTS in cells in absence of CPT; DT40 Tdp1-/- hTDP1 cells, no CPT, ATP luminescence, 48 h; Potency, µM (series often up to 46.2 µM), inactives show at the highest dose activity change, negative = growth inhibition, actives largely listed as inhibitors; 420,000 tested, 15% active; AID 686978, 2013; further: potency means the concentration at half of the fitted maximal effect; on the % scale 0 is the no-effect control and ±100 the full control effect; nearly all actives have a fitted effect of over 55% in size
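Chicken DT40 Tdp1-/- cells complemented with human TDP1, screened without camptothecin (DMSO vehicle only), 400 cells/well. Compounds pin-transferred, cells incubated at 37 °C for at least 48 hr. Growth read as ATP-dependent luminescence (CellTiter-Glo, 30 min at RT).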
HepG2 tox: kills HepG2 cells in TGF-b inhibitor counter-screen; HepG2 CAGA-GFP viability, ATP luminescence, 18 h; Potency, µM (top dose mostly 46.1 µM), for the others: at the top dose activity change, negative = cytotoxicity, most hits filed as cytotoxic; 410,000 tested, 0.76% active; further: potency means the concentration at half of the fitted maximal effect
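CellTiter-Glo luminescence gave cytotoxicity after 18 hours at 37 degrees C. The cells were HepG2 CAGA-GFP in 1% FBS DMEM, stimulated with 500 pg/mL TGF-beta after compound addition. %Activity was normalised to no-cell wells (complete cell-killing) and DMSO (no toxicity), and curves were fitted and classified.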
TGFb inhibitor: blocks TGF-b signaling; HepG2 CAGA-GFP TGF-b/SMAD3 reporter, GFP fluorescence, 18 h; TGF-beta stimulated, 500 pg/mL final; Potency, µM (top dose mostly 46.1 µM), for inactives: at the top dose activity, negative = inhibition, actives largely listed as inhibitors; 410,000 tested, 1.2% active; AID 588855; further: potency means the concentration at half of the fitted maximal effect; on the % scale 0 is the no-effect control and ±100 the full control effect; nearly all actives have a fitted effect of over 65% in size
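HEPG2 CAGA-GFP, 1000 cells/well; 2 h settle, 37 C; cpd via pin tool; TGF-b 500 pg/mL final; 18 h, 37 C; GFP imaging ex488/em500-530; %Activity normalised to -TGF-b and +DMSO controls; CRC fit, curve class.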
TDP1 inh: inhibitors of human tyrosyl-DNA phosphodiesterase TDP1. Q9NUW8. recombinant TDP1, AlphaScreen DNA substrate cleavage. Potency, µM (doses to about 130 µM), for inactives: at the highest dose activity change, negative = inhibition, hits mostly inhibitors. 350,000 tested, 0.28% active; further: potency means the concentration at half of the fitted maximal effect; on the % scale 0 is the no-effect control and ±100 the full control effect; nearly all actives have a fitted effect of over 40% in size
Target sequence (Q9NUW8 whole entry, looked up): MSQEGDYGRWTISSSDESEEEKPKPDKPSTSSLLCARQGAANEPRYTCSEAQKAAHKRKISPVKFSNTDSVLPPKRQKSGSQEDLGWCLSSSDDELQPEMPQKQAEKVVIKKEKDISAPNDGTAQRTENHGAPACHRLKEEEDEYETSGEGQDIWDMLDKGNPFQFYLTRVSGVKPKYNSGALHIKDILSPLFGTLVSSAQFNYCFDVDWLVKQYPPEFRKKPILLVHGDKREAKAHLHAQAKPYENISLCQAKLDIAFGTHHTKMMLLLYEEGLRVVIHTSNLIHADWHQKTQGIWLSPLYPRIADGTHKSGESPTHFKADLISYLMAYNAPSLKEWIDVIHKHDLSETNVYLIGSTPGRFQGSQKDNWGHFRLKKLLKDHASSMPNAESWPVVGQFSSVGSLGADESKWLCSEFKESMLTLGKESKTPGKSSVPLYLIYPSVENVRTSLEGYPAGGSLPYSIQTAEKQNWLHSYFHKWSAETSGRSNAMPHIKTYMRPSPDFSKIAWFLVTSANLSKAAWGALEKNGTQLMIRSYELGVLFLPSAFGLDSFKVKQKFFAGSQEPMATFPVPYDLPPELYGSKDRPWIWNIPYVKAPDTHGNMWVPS
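Signal: AlphaScreen proximity between streptavidin donor and anti-FITC acceptor beads on intact substrate. Reaction: Tdp1 1 nM, substrate 15 nM final, 5 min RT after 15 min compound preincubation.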
IL-1B inflam inh: inflammasome signaling inhibition, IL-1 beta readout | THP-1 LPS/ATP IL-1B secretion, AlphaLISA, 16 h; active compounds read low | activity change, % at 57.5 µM | 360,000 tested, 4.7% active; in the data active means activity change below about -50%; inconclusive means mostly about -30% to -49%; further: on the % scale 0 is the no-effect control and ±100 the full control effect
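Secreted IL-1B measured by AlphaLISA bead assay after 16 h compound exposure of THP-1 cells; compounds (final up to 57.5 uM) added 1 h before LPS (250 ng/mL) and ATP (1.25 mM) stimulation; lower signal means less secretion.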
DT40 TDP1 CPT: DT40-hTDP1 cell growth loss with CPT; chicken DT40 Tdp1-/-;hTDP1 cells + 20 nM CPT, ATP luminescence, 48 h; Potency, µM (highest dose often 46.2 µM), without a hit: top-dose activity change, negative = growth inhibition, hits mostly inhibitors; 420,000 tested, 12% active; AID 686979; further: potency means the concentration at half of the fitted maximal effect; on the % scale 0 is the no-effect control and ±100 the full control effect; nearly all actives have a fitted effect of over 55% in size
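Chicken DT40 Tdp1-/- cells stably complemented with human TDP1 were seeded at 400 cells/well in medium containing 20 nM camptothecin, exposed to pin-transferred compounds, and grown at 37 °C for at least 48 hr. Viability was read as ATP luminescence.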
The depositor's hits bear a star; ? = inconclusive; . = no result given; [ ] = another dose, or the depositor's remark. Shown are actives, neighbours in structure and some others; about 19% of the full set was active somewhere. Unless noted, the call rests on the fitted dose curve; in most records, active means well fitted curve in the direction sought with a large enough effect; inconclusive means small, poorly fitted or top-dose-only effect, or another doubt; inactive means no such curve, though single readings can be large; an effect the other way counts as inactive or inconclusive.

SMILES	TDP1 cell noCPT	HepG2 tox	TGFb inhibitor	TDP1 inh	IL-1B inflam inh	DT40 TDP1 CPT
COc1ccc(-c2nc3cnc(N(C)C)nc3n(C)c2=O)cc1	10%	.	.	.	.	-1%
COC(=O)NC(=C(Cl)Cl)S(=O)(=O)c1ccccc1	10µM*	9%	?	3%	-118*	6.5µM*
COc1ccc(NC(=O)c2cc(C3CCCCN3C(=O)OCCF)on2)c(C)c1 (centres undefined)	?	-7%	-1%	.	13	?
COc1ccc(Oc2ncc3nc(-c4cccc(C#N)c4)c(=O)n(Cc4cccc(OC)c4)c3n2)cc1	-93%	.	.	.	.	2%
CCOC(=O)/C(=C\c1cccc(O)c1)c1nc2sc(C)c(C)c2c(=O)[nH]1	23µM*	-61%	?	0%	-102*	9.2µM*
COc1ccccc1C(=O)COC(=O)Cn1[nH]c(=O)c2ccccc2c1=O	-9%	0%	14%	.	5	-20%
Cc1oc2ncn(CC(C)C)c(=O)c2c1C(=O)NCCc1ccc(Cl)cc1	15µM*	3%	?	4%	.	?
CCOC(=O)N1CCC(NC(=O)CCC(=O)N2CC(C)Oc3ccc(C)cc32)CC1 (centres undefined)	?	-7%	-2%	4%	2	?
Fc1ccc2[nH]c3c(N4CCN(c5ccccc5)CC4)ncnc3c2c1	4.6µM*	-35%	?	12%	-55*	5.2µM*
COc1cc(OC)c(N2CC(C(=O)NCCC3=CCCCC3)CC2=O)cc1Cl (centres undefined)	?	-17%	-26%	1%	23	?
Cc1ccc(S(=O)(=O)N2CCCCC2)cc1NC(=O)CCOc1ccccc1	?	15%	-13%	-1%	-2	?
Cc1ccc(CCNC(=O)c2ccc(CSc3nc4ccncc4n3Cc3ccc(F)cc3)cc2)cc1	16µM*	-3%	?	8%	.	16µM*
CN(C)c1ccc(/C=C/c2ccnc3ccc(N)cc23)cc1	?	-34%	7%	.	.	18µM*
COc1ccc(C(=O)Nc2ccc(N3CCN(C(=O)c4ccccc4)CC3)cc2)cc1[N+](=O)[O-]	?	-8%	-28%	8%	?	15µM*
CC(C)(C)C(=O)NC(=S)N1CCc2ccccc21	-27%	-13%	-7%	7%	12	-6%
COc1ccc(N2CCN(C(=O)Cn3c(=O)[nH]c4ccccc4c3=O)CC2)cc1	.	.	.	4%	.	.
OC(c1ccccc1)(c1nc(-c2ccc(F)c(Cl)c2)cs1)C(F)(F)F (centres undefined)	16µM*	-91%	?	.	7	?
O=C(C1=C[C@H](c2ccc(C(F)(F)F)cc2)C[C@H](OCc2ccc(CO)cc2)O1)N1CCN(Cc2ccc3c(c2)OCO3)CC1	?	-22%	?	5%	.	?
Fc1ccc(Nc2nc(-c3ccncc3)nc3ccccc23)cc1	?	-5%	-9%	5%	39	?
O=c1c2ccccc2nc(-c2ccccc2O)n1Cc1ccccc1	.	.	.	-1%	.	.
CC(C)(C)OC(=O)N1CCC[C@H]1c1nnc(SC/C=C/c2ccccc2)o1	23µM*	2%	?	6%	-15	?
Cc1ccccc1C(=O)N1CCC(N2CCN(Cc3ccc(F)cc3)C(=O)C2=O)CC1	5%	5%	-17%	3%	.	2%
O=C(CC(=O)c1ccccc1)Nc1ccccc1C(F)(F)F	-34%	-8%	24%	.	-27	4%
O=C(COC(=O)c1cc2c(s1)CCC2)Nc1ccc(F)cc1	15µM*	3%	-1%	35µM*	0	?
CCN(C(=O)COC(=O)CNC(=O)c1cccs1)c1c(N)n(Cc2ccccc2)c(=O)[nH]c1=O	23%	1%	17%	.	-2	0%
SMILES	TDP1 cell noCPT	HepG2 tox	TGFb inhibitor	TDP1 inh	IL-1B inflam inh	DT40 TDP1 CPT
CCCCC(=O)OC1=C(C(=O)c2ccccc2)N(CCC)S(=O)(=O)c2ccccc21	2.9µM*	-78%	?	2%	.	3.3µM*
CN(CC(=O)Nc1ccc(Cl)c(C(F)(F)F)c1)C(=O)c1ccc2c(c1)NC(=O)CS2	23µM*	-9%	?	0%	-24	?
CCCC(=O)Oc1c(Sc2ccc(C)cc2)c(C)nn1-c1ccccc1	-17%	-4%	-1%	12%	.	-17%
CCN1C(=O)N[C@@H](c2cccs2)C(C(C)=O)=C1C	-10%	1%	-2%	15%[12.3 µM]	34	0%
CCOC(=O)c1c(NC(=O)CC)sc(C(=O)N2CCCCC2)c1C	-13%	-21%	-11%	-3%	-8	-2%
C=CCNC(=O)C(=O)c1c(-c2ccccc2)[nH]c2ccccc12	-23%	14%	-2%	1%	-18	-15%
O=C(Cn1c(C(=O)N2CCN(C3CCCC3)CC2)cc2sccc21)c1ccccc1	?	-34%	-9%	5%	-14	18µM*
Clc1cccc(OCCN2CCN(CCOc3cccc(Cl)c3)CC2)c1	2.3µM*	-88%	?	8%	-85*	2.9µM*
COc1ccccc1C(c1nnnn1Cc1ccco1)N1CCN(c2cccc(C)c2C)CC1 (centres undefined)	16µM*	-18%	-1%	1%	?	18µM*
Cc1ccc(N(CC(=O)Nc2cccc(Cl)c2)S(=O)(=O)c2cccs2)cc1	?	-30%	-20%	0%	.	?
C#CCn1cc(Cl)cc(C(=O)Nc2ccccc2)c1=O	-10%	-8%	5%	.	6	3%
COc1ccc(-c2cnc3c(NC(C)=O)cc(-c4cccc(NS(C)(=O)=O)c4)cn23)cc1OC	23µM*	-20%	15%	.	-24	21µM*
CCN(CC)CCCNC(=S)N(Cc1cccs1)Cc1cc2cc3c(cc2[nH]c1=O)OCCO3	?	6%	?	8%	0	-29%
COCCCN(Cc1cc(OC)c(OC)c(OC)c1)C(=S)Nc1cccc(SC)c1	8.2µM*	-18%	-14%	.	6	16µM*
Cc1ccc(OCC(=O)Nc2ccc3nc(SCc4ccccc4)sc3c2)cc1	?	-15%	2%	-3%	.	-23%
CCOc1ccc(C2c3c(oc4cc(C)c(C)cc4c3=O)C(=O)N2CCCN2CCOCC2)cc1 (centres undefined)	4%	-25%	-16%	7%	-19	-20%
Cc1ccc(N=Cc2c(C)[nH]n(-c3ccccc3)c2=O)nc1	?	-20%	-14%	.	25	-9%

High-throughput results as filed in PubChem BioAssay.
